Screening data (PubChem BioAssay)
D2 PAM-1: D2 dopamine receptor (human) potentiation. P14416. HEK293 T-REx D2, calcium flux, EC20 dopamine potentiation. potentiation, % at 10 µM. 340,000 compounds, 0.34% hits;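 active = potentiation over 3 SD above the plate norm, cut at about 30% in these data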; also: 0% is about no effect
Target sequence (P14416 whole entry, looked up): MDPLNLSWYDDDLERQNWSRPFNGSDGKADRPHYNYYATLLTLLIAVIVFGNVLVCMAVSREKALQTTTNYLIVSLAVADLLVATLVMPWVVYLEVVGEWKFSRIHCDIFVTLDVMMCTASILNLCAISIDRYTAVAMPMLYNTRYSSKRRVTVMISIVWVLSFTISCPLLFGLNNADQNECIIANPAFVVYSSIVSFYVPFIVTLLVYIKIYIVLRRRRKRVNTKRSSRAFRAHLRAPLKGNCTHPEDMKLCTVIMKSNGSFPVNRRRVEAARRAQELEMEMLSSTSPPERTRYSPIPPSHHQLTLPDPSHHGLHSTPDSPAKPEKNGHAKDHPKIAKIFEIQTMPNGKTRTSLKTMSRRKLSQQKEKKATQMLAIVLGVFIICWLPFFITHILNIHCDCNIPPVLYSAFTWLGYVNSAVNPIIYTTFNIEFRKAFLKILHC
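Using a no-wash calcium dye in inducible, force-coupled HEK293 Trex cells expressing D2, we tracked fluorescence each second for 180 s after compound, then for 180 s after EC20 dopamine to detect augmented signalling.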
D2 ag-1: human D2 receptor agonism in beta-arrestin assay; P14416; DiscoveRx PathHunter D2 beta-arrestin, luminescence, 90 min; 100% = 57 uM dopamine signal; activation, % (no concentration beside the values); 360,000 compounds, 0.084% hits; AID 624465; in the data active = activation above about 40%; inconclusive = between about 15% and that limit
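Agonist mode: compounds alone added to overnight-plated D2 PathHunter cells for 90 min at 37 C, with 57 uM final dopamine (EC100) defining full response. Beta-arrestin recruitment detected by chemiluminescent reagent, read after 1 h at ambient temperature.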
D2 PAM-2: positive allosteric modulators of human D2 dopamine receptor; potentiation, % (no concentration beside the values); AID 624464; DiscoveRx D2 beta-arrestin cells, luminescence, 90 min; 100% = 57 uM dopamine signal; 360,000 compounds, 0.23% hits; P14416; in the data active = potentiation above about 50%; inconclusive = mostly about 30% to 49%
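D2 cells co-treated with compound plus 50 nM dopamine (EC20) for 90 min at 37 deg C to detect potentiation. Beta-arrestin recruitment was read as enzyme-fragment luminescence after 1 h at ambient temperature. Full response was set by 57 uM dopamine.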
D2 ag-2: activates the human D2 dopamine receptor; activation, % at 2 µM; 340,000 compounds, 0.53% hits; AID 485358; HEK293 T-REx D2 cells, calcium flux agonist mode;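 active = activation over 3 SD above normal in the single-dose calcium agonist read, cut at about 30% in these data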; also: 0% is about no effect
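Tetracycline-induced HEK293 Trex cells with D2 receptor force-coupled to calcium signaling, plated overnight at 30 C and loaded with no-wash calcium dye. Calcium flux read kinetically for 180 s after compound addition; responses flag agonists.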
D2 antagonist: antagonizes the human D2 dopamine receptor; P14416; HEK293 TREx D2 cells, calcium flux, dopamine EC80; inhibition, % at 10 µM; 340,000 compounds, 2% hits; AID 485344; in the data active = inhibition above about 30%; inactive = below that, where a call was filed; also: 0% is about no effect
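Tetracycline-induced HEK293 TREx cells expressing D2 receptor forced-coupled to calcium signalling, loaded with no-wash calcium dye. Compounds added and calcium flux read 180 s, then dopamine added at EC80 and read a further 180 s.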
Starred values were filed as active, the others as inactive; ? = inconclusive; nt = no result shown. Shown are actives, neighbours in structure and some others; about 2.4% of the full set was active somewhere.

SMILES | D2 PAM-1 | D2 ag-1 | D2 PAM-2 | D2 ag-2 | D2 antagonist
Cc1cccc(C)c1NC(=O)c1ccc2nc(CCc3ccccc3)oc2c1 | 1 | nt | nt | 2 | nt
COc1ccccc1C(=O)N(CCN(C)C)c1nc2cc(C)cc(C)c2s1 | -17 | -1 | -20 | 0 | 38*
CCN(CC)C(=O)N1CCN(C)CC1 | 9 | -2 | -1 | 1 | 32*
Cc1ccc(NC(=O)Cn2nnc(-c3nc(-c4ccc(Cl)cc4)no3)c2N)cc1C | 7 | nt | nt | 1 | nt
COc1cc(NC(=S)NC(=O)CCc2ccccc2)cc(OC)c1 | 4 | 4 | 62* | 1 | -4
O=C(CCCn1cnc([N+](=O)[O-])n1)Nc1ccc(F)c(Cl)c1 | 1 | -1 | -7 | 0 | 2
Cc1ccccc1NC(=O)c1ccc(NC(=O)c2ccco2)cc1 | -13 | 2 | -12 | 2 | 45*
O=C(NCc1noc2ccccc12)Nc1ccc(F)cc1F | 9 | nt | nt | nt | nt
Cc1cc(C)c(NC(=O)CN(C)S(=O)(=O)c2ccc3c(c2)n(C)c(=O)c(=O)n3C)c(C)c1 | 75* | -5 | 1 | 0 | 8
COc1cccc(CNC(=O)CCc2c(C)nn(-c3ccc(N4CCOCC4)nn3)c2C)c1 | -5 | nt | nt | 0 | nt
Cc1ccc(C(=O)Nc2cccc(C(F)(F)F)c2)cc1Nc1cncnc1 | -23 | 3 | -1 | -1 | 33*
CCC(=O)Nc1ccccc1-c1nc2ccccc2n(C(C)C(=O)Nc2ccc(OC)cc2)c1=O (stereo unspecified) | -22 | nt | nt | 0 | nt
COc1cccc(C(=O)N2CCCCC2CCN2CCCCC2)c1 (stereo unspecified) | -6 | nt | nt | -1 | nt
COc1ccc2c(c1)CC(C1(O)C(=O)Nc3ccccc31)C2=O (stereo unspecified) | -1 | -2 | 2 | 0 | 7
COc1ccc(NC(=O)CSc2nc3c(c(=O)n2-c2ccc(F)cc2)SCC3)c(OC)c1 | 3 | -4 | -20 | 0 | 38*
O=C1c2cccc3c(N4CCCCC4)ccc(c23)C(=O)N1c1ccccc1O | -5 | -3 | -8 | 36* | 8
Nc1ccccc1NC1=CC(=O)CC(c2ccco2)C1 (stereo unspecified) | -3 | -1 | -2 | 1 | 31*
C=CCn1c(COc2ccccc2)nnc1SCC(=O)O | 33* | -2 | -24 | 0 | -6
Nc1ccc(C#Cc2ccc3c(=O)c4ccccc4oc3c2)cc1 | -6 | -2 | -9 | 2 | 41*
CC(C)CN1CCC(=O)N([C@H](CN=[N+]=[N-])Cc2ccccc2)CC1 | -4 | -2 | -4 | 0 | -6
COc1ccc(C2CC(c3ccccc3)n3nnnc3N2)cc1 (stereo unspecified) | 4 | -2 | -6 | 1 | -2
COc1ccc(OC)c(NC(=O)C2CCN(S(=O)(=O)c3c(C)noc3C)CC2)c1 | -3 | -2 | -23 | 0 | 21
COc1ccccc1N1CCN(CC(O)COc2cccc3ccccc23)CC1 (stereo unspecified) | -31 | -6 | -38 | 2 | 86*
O=C(CC1S/C(=N/N=C/c2cccs2)NC1=O)Nc1ccc(Cl)cc1 (stereo unspecified) | 11 | -3 | 4 | 1 | 44*
O=C(O)C1CC(=O)n2c(nc3ccccc32)S1 (stereo unspecified) | 21 | -4 | 8 | 0 | 5
SMILES | D2 PAM-1 | D2 ag-1 | D2 PAM-2 | D2 ag-2 | D2 antagonist
CCOC(=O)C1CCN(CC(O)COc2ccc(S(=O)(=O)N3CCCC3)cc2[N+](=O)[O-])CC1 (stereo unspecified) | -23 | -2 | -34 | 36* | 12
COc1cc(OC)cc(C(=O)NCC2CCCN(Cc3ccc(SC)cc3)C2)c1 (stereo unspecified) | -21 | -10 | -29 | -1 | 51*
CC[C@H](C)[C@H](NC(=O)[C@H](Cc1ccc(O)cc1)NC(=O)[C@@H](N)C(C)C)C(=O)N[C@@H](Cc1cnc[nH]1)C(=O)N1CCC[C@H]1C(=O)N[C@@H](Cc1ccccc1)C(=O)O | 7 | 6 | -4 | 2 | 34*
Cc1c(C(=O)N2CCOCC2)oc2c1-c1nn(CC(=O)NCc3cccc(Cl)c3)cc1CC2 | -4 | nt | nt | 0 | nt
CC(C)CSc1nnc2c3ccccc3n(C)c2n1 | 2 | -9 | -11 | nt | nt
Cc1cc(C)c2c(C)c(C(=O)N3CCC(c4nc5ccccc5s4)CC3)oc2c1 | -9 | nt | nt | 0 | nt
O=C(COC(=O)/C=C/c1cccc(C(F)(F)F)c1)NCc1ccccc1 | 12 | -4 | 5 | 1 | 33*
COc1ccc(N2C(=O)CSC2c2cccc(OC)c2OC)cc1 (stereo unspecified) | 0 | -3 | -8 | 0 | 51*
COC(=O)c1ccccc1NC(=O)c1cc2nc(-c3ccc(OC)cc3)cc(C(F)(F)F)n2n1 | -7 | nt | nt | 0 | nt
Cc1nn(S(=O)(=O)c2ccc(C(C)(C)C)cc2)c(C)c1S(=O)(=O)N1CCCCCC1 | 11 | nt | nt | -1 | nt
CCCC(=O)CN1C(=O)C2(OCCO2)c2ccccc21 | 36* | -1 | -17 | 0 | -13
O=C(CCN1CCOCC1)N/N=C/c1cc(Br)cc(Br)c1O | -9 | -9 | -33 | 1 | 36*
N#Cc1ccsc1NC(=O)CN1C(=O)NC2(CCCC2)C1=O | -20 | nt | nt | 0 | 40*
COc1ccc(-c2noc(CCC(=O)NCCCN3CCC(Cc4ccccc4)CC3)n2)cc1 | nt | 0 | -40 | nt | nt
COc1ccccc1N1CCN(Cc2nc(N)nc(Nc3ccccc3)n2)CC1 | -24 | 0 | -14 | 8 | 34*
Cc1ccc(Cl)cc1N(C)C(=O)c1sc2nc3n(c(=O)c2c1C)CCCC3 | -7 | nt | nt | 1 | nt
CCCOc1ccc(C(=O)Nc2ccc(NC(=O)c3ccccc3)c(Br)c2)cc1 | nt | nt | nt | 1 | nt
CCn1c(C)nc2cc(C(=O)N/N=C/c3ccc(O)c(O)c3O)ccc21 | -7 | 1 | 16 | 32* | -6
CCCN(C(=O)CCc1nc(-c2ccc(OC)cc2)no1)c1ccccc1F | 18 | nt | nt | nt | nt
Nc1[nH]nc2ncc3cc4ccccc4nc3c12 | 0 | -3 | 15 | 0 | 59*
O=[N+]([O-])c1ccc(Sc2ccncn2)c([N+](=O)[O-])c1 | nt | ? | -16 | nt | nt
CCCCc1ccc(Nc2cc(C)nc(-n3nc(C)cc3C)n2)cc1 | 8 | nt | nt | 0 | nt
CCc1ccccc1Nc1nn2c(=O)c3ccc(C(=O)NCc4cccs4)cc3nc2s1 | 13 | nt | nt | 0 | nt
Cc1ccccc1C(=O)OCc1cc(=O)n2nc(C3CC3)sc2n1 | 15 | nt | nt | 0 | nt
Cn1nccc1NC(=O)Nc1ccccc1 | 13 | 4 | -7 | 0 | 7
CCCCCCCC(=O)N/N=C(\C)c1ccc(N)cc1 | 5 | nt | nt | 0 | 12
O=C1C2C3C=CC(CC3)C2C(=O)N1c1ccc([N+](=O)[O-])cc1 (stereo unspecified) | -2 | 1 | -1 | 1 | -14
O=C(c1cccc([N+](=O)[O-])c1)N1CCN(C/C=C/c2ccccc2)CC1 | -14 | -1 | -18 | 0 | 29
CN1CCN(C2=CC3=CC(=C(C#N)C#N)CCC3CC2)CC1 (stereo unspecified) | 19 | 4 | 6 | 173* | 49*
